Reference: PubChem BioAssay (Tox21)
Values joined by “and” are separate entries in the source; they are usually repeats but may differ in a detail not shown here. Equal values may be shown once. Inconclusive results are not listed. Active and inactive are the calls of the source. The call rests on the fitted dose curve; in most records, active means well fitted curve in the direction sought with a large enough effect in the repeat runs; inconclusive means weak or mixed curves; inactive means no such curve, though single readings can be large; an effect the other way counts as inactive or inconclusive.

Columns and labels:
[1] = A CellTox Green Cytotoxicity Assay to monitor cytotoxicity in HepG2 cells - 0 hour (AID 1224882); further: nearly all actives have a fitted effect of over 35% in size; further: potency means the concentration at half of the fitted maximal effect
How it was run: (§1)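 Cytotoxicity was tracked as dead-cell DNA fluorescence in HepG2 cells treated with test compounds at 37 C; each time-point value comes from one kinetic series spanning 0, 8, 16, 24, 32 and 40 h.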

[2] = A CellTox Green Cytotoxicity Assay to monitor cytotoxicity in HepG2 cells - 32 hour (AID 1224883); further: nearly all actives have a fitted effect of over 50% in size; further: potency means the concentration at half of the fitted maximal effect
How it was run: as §1

[3] = A CellTox Green Cytotoxicity Assay to monitor cytotoxicity in HEK293 cells - 8 hour (AID 1224884); further: nearly all actives have a fitted effect of over 35% in size; further: potency means the concentration at half of the fitted maximal effect
How it was run: (§2)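 Real-time, in one plate: 600 HEK293 cells/well with dead-cell DNA dye, pinned compound after 5 h, 37 C incubation over 40 h; viable cells give no appreciable fluorescence.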

[4] = qHTS RealTime-Glo MT Cell Viability Assay in HepG2 cells - 16 hour (AID 1224885); further: nearly all actives have a fitted effect of over 50% in size
How it was run: (§3)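 Viability was tracked continuously by NanoLuc luminescence from prosubstrate reduced by living HepG2 cells, at successive time points over 40 h of compound exposure. Cells with reagent were preincubated 5 h at 37 °C before compound addition.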

[5] = qHTS RealTime-Glo MT Cell Viability Assay in HEK293 cells - 24 hour (AID 1224886); further: nearly all actives have a fitted effect of over 50% in size; further: potency means the concentration at half of the fitted maximal effect
How it was run: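 Viability tracked continuously by luminescence as live cells reduce a prosubstrate for NanoLuc; HEK293 cells preincubated 5 h, compound-treated at 37 C, and read at 0, 8, 16, 24, 32 and 40 h.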

[6] = A CellTox Green Cytotoxicity Assay to monitor cytotoxicity in HEK293 cells - 16 hour (AID 1224888); further: nearly all actives have a fitted effect of over 35% in size; further: potency means the concentration at half of the fitted maximal effect
How it was run: as §2

[7] = qHTS RealTime-Glo MT Cell Viability Assay in HepG2 cells - 0 hour (AID 1224889); further: nearly all actives have a fitted effect of over 50% in size; further: potency means the concentration at half of the fitted maximal effect
How it was run: as §3

[8] = A CellTox Green Cytotoxicity Assay to monitor cytotoxicity in HepG2 cells - 8 hour (AID 1224890); further: nearly all actives have a fitted effect of over 45% in size; further: potency means the concentration at half of the fitted maximal effect
How it was run: as §1

[9] = qHTS assay to identify small molecule antagonists of the estrogen receptor alpha (ER-alpha) signaling pathway using the BG1 cell line in the presence of 0.1 nM 17-beta-estradiol - cell viability counter screen (AID 1259241); further: nearly all actives have a fitted effect of over 40% in size; further: potency means the concentration at half of the fitted maximal effect
How it was run: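 CellTiter-Fluor read (30 min, 37C) on ER-alpha/ERE-luc VM7Luc4E2 cells; 22 hr compound treatment; agonist 0.1 nM E2 final; same-well multiplex.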

[10] = qHTS RealTime-Glo MT Cell Viability Assay in HEK293 cells - 8 hour (AID 1224887); further: nearly all actives have a fitted effect of over 50% in size; further: potency means the concentration at half of the fitted maximal effect
How it was run: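 Kinetic, non-lysing viability readout. Seed HEK293 (600/well) with reagent, incubate 5 h at 37 C/5% CO2, pin 23 nL compound in DMSO, incubate at 37 C, read luminescence at 0, 8, 16, 24, 32, 40 h.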

Measured: Potency

CC(C)CC(=O)C1C(=O)c2ccccc2C1=O
inactive: [1] | [2] | [3] | [4] | [5] | [6] | [7] | [8] | [9]

Cc1cccc(C)c1OCC(=O)N[C@@H](Cc1ccccc1)[C@@H](O)C[C@H](Cc1ccccc1)NC(=O)[C@H](C(C)C)N1CCCNC1=O
active: [5] 23.9 µM
inactive: [1] | [2] | [3] | [4] | [6] | [7] | [8]

NC(=O)C(c1ccccc1)(c1ccccc1)[C@@H]1CCN(CCc2ccc3c(c2)CCO3)C1
inactive: [4] | [10] | [7] | [9]
active: [1] 23.9 µM | [2] 23.9 µM | [3] 21.3 µM | [6] 21.3 µM | [8] 21.3 µM

CC(=O)c1ccc2c(c1)N(CCCN1CCC(CCO)CC1)c1ccccc1S2
active: [2] 23.9 µM
inactive: [1] | [3] | [4] | [6] | [7] | [8] | [9]

CCOc1ccc(N)c([N+](=O)[O-])c1
inactive: [1] | [2] | [3] | [4] | [6] | [7] | [8] | [9]

CN1Cc2cc(C(=O)N3CCC(C4CCNCC4)CC3)ccc2NC(CC(=O)O)C1=O (configuration not stated)
inactive: [1] | [2] | [3] | [5] | [10] | [6] | [7] | [8]

CCC(=O)O[C@]1(C(=O)CCl)[C@@H](C)C[C@H]2[C@@H]3CCC4=CC(=O)C=C[C@]4(C)[C@@]3(F)[C@@H](O)C[C@@]21C
inactive: [1] | [2] | [3] | [4] | [10] | [6] | [7] | [8] | [9]

COc1cc2nc(Cl)nc(N)c2cc1OC
inactive: [1] | [2] | [3] | [4] | [6] | [7] | [8]

C[N+]1(CC2COC(c3ccccc3)(C3CCCCC3)O2)CCCCC1 (configuration not stated)
inactive: [1] | [2] | [3] | [4] | [10] | [6] | [7] | [8]

Cn1c(=O)cc(Oc2ccc(F)cc2F)c2cnc(NCC(C)(C)O)nc21
inactive: [1] | [2] | [3] | [4] | [10] | [6] | [7] | [8] | [9]

CN(C)C(=O)NC1(c2ccccc2)CCN(CC[C@@]2(c3ccc(F)c(F)c3)CN(C(=O)c3ccccc3)CCO2)CC1
inactive: [1] | [2] | [3] | [4] | [6] | [7] | [8] | [9]

O=C1[C@H]2CCCC[C@H]2C(=O)N1CCCCN1CCN(c2nsc3ccccc23)CC1
inactive: [1] | [2] | [3] | [4] | [6] | [7] | [8]

CCOc1ccc(O)cc1
inactive: [1] | [2] | [3] | [4] | [6] | [7] | [8] | [9]

C/C=C/C=C/CO
inactive: [1] | [2] | [3] | [4] | [10] | [6] | [7] | [9]

CCOC(=O)COC(=O)c1cc(Oc2ccc(C(F)(F)F)cc2Cl)ccc1[N+](=O)[O-]
active: [10] 49 µM
inactive: [1] | [2] | [3] | [4] | [6] | [7] | [9]

O=C(OCCCCCCOC(=O)c1ccccc1)c1ccccc1
inactive: [1] | [2] | [3] | [4] | [6] | [7] | [8] | [9]

CC(C)(COC(=O)c1ccccc1)COC(=O)c1ccccc1
inactive: [1] | [2] | [3] | [4] | [6] | [7] | [8] | [9]

CNC(=O)CN(CCN(CCN(CC(=O)[O-])CC(=O)NC)CC(=O)[O-])CC(=O)[O-].O.[Gd+3]
inactive: [1] | [2] | [3] | [5] | [10] | [6] | [7] | [8]

CCCCC(CC)CN1C(=O)C2C3C=CC(C3)C2C1=O (configuration not stated)
inactive: [1] | [2] | [3] | [4] | [7] | [9]

Nc1ccc(N)c2c1C(=O)c1ccccc1C2=O
inactive: [1] | [2] | [3] | [4] | [6] | [7] | [8]
active: [9] 12.2 µM

CCn1cc(C(=O)O)c(=O)c2cnc(N3CCNCC3)nc21
inactive: [1] | [2] | [3] | [5] | [10] | [6] | [7] | [8] | [9]

C=CC(=O)OCCOCCOC(=O)C=C
active: [2] 49.2 µM | [5] 31 µM | [9] 61.4 µM
inactive: [1] | [3] | [10] | [7] | [8]

COCC(C)OC(C)=O (configuration not stated)
inactive: [1] | [2] | [3] | [5] | [10] | [6] | [7] | [8] | [9]

CCN(CC)CCOC(=O)C(c1ccccc1)C1CCCCC1 (configuration not stated)
active: [2] 23.9 µM
inactive: [1] | [3] | [6] | [7]

CCCCCCCN
inactive: [1] | [2] | [3] | [5] | [10] | [6] | [7] | [8] | [9]

CCOC(=O)C(F)(F)F
inactive: [1] | [2] | [3] | [5] | [10] | [6] | [7] | [8] | [9]

Nc1ccc([N+](=O)[O-])c(C(F)(F)F)c1
inactive: [1] | [2] | [3] | [5] | [10] | [7] | [8] | [9]

CC/C=C\CCOC(=O)CC
inactive: [1] | [2] | [3] | [5] | [10] | [6] | [7] | [8] | [9]

O=C(CS)Nc1ccccc1
inactive: [1] | [2] | [3] | [5] | [10] | [6] | [7] | [9]

OCc1cc(C(O)CNCCCCCCOCCCCc2ccccc2)ccc1O (configuration not stated)
active: [2] 23.9 µM | [5] 19 µM
inactive: [1] | [3] | [7] | [8]

S=C([S-])NCCNC(=S)[S-].[Mn+2]
inactive: [1] | [2] | [3] | [10] | [6] | [7] | [8] | [9]

CCN(CC)c1ccc2c(-c3ccccc3C(=O)O)c3ccc(=[N+](CC)CC)cc-3oc2c1
active: [1] 21.9 µM | [2] 24.5 µM | [3] 24.5 µM | [5] 24.5 µM | [6] 24.5 µM | [8] 24.5 µM | [9] 8.63 µM

CCCCCCCCCOS(=O)(=O)O
inactive: [1] | [2] | [3] | [5] | [10] | [7] | [8] | [9]

CCOC(=O)NCCOc1ccc(Oc2ccccc2)cc1
active: [5] 21.9 µM
inactive: [1] | [2] | [3] | [6] | [7] | [9]

CCCCCCCCCCCCCCOS(=O)(=O)O
active: [2] 38.9 µM | [3] 21.9 µM | [6] 43.6 µM
inactive: [1] | [5] | [10] | [7] | [9]

C[C@@H]1C[C@H]2[C@@H]3CCC4=CC(=O)C=C[C@]4(C)[C@@]3(F)[C@@H](O)C[C@]2(C)[C@@]1(O)C(=O)COC(=O)c1ccncc1
active: [7] 1.07 µM
inactive: [1] | [2] | [3] | [5] | [10] | [6] | [8] | [9]

C=CC(=O)OCCOCCOCCOCCOC(=O)C=C
inactive: [1] | [3] | [7]
active: [2] 39.1 µM and 13.7 µM | [5] 34.8 µM and 30.6 µM

OC(CN1CCC(Cc2ccc(F)cc2)CC1)c1ccc(Cl)cc1 (configuration not stated)
inactive: [1] | [3] | [7] | [9]
active: [2] 23.9 µM | [5] 9.52 µM | [10] 16.9 µM

CCc1c(C(=O)NN2CCCCC2)nn(-c2ccc(Cl)cc2Cl)c1-c1ccc(Br)cc1
inactive: [1] | [2] | [3] | [5] | [6] | [7] | [8] | [9]

O=CC1CC=CCC1 (configuration not stated)
inactive: [1] | [2] | [3] | [5] | [10] | [6] | [7] | [8] | [9]

COCCCN1CCC(NC(=O)c2cc(Cl)c(N)c3c2OCC3)CC1
inactive: [1] | [2] | [3] | [5] | [10] | [6] | [7] | [8]

C=C(C)C(=O)OCC
inactive: [1] | [2] | [3] | [5] | [10] | [6] | [7] | [8] | [9]

Nc1ncn([C@H]2C[C@H](O)[C@@H](CO)O2)c(=O)n1
inactive: [1] | [2] | [3] | [5] | [10] | [6] | [7] | [8] | [9]

COc1ccc(C(=O)N2CCN(CC(=O)N3CCOCC3)CC2)cc1
inactive: [1] | [2] | [3] | [5] | [10] | [6] | [7] | [9]

Nc1ccccc1S(=O)(=O)c1ccccc1
inactive: [1] | [2] | [3] | [5] | [10] | [6] | [7] | [9]

COc1cc2c(cc1OC)C(C(C(=O)N(CCc1ccc(OC)c(OC)c1OC)CCc1ccc(OC)c(OC)c1OC)c1ccccc1)=NCC2 (configuration not stated)
active: [5] 3.38 µM | [10] 3.01 µM
inactive: [1] | [2] | [3] | [6] | [7] | [8] | [9]

COS(=O)(=O)C(F)(F)F
inactive: [1] | [2] | [3] | [5] | [10] | [6] | [7] | [8] | [9]

CCCCCCOC(=O)NC(=N)c1ccc(NCc2nc3cc(C(=O)N(CCC(=O)OCC)c4ccccn4)ccc3n2C)cc1
inactive: [1] | [3] | [7] | [8]
active: [2] 23.9 µM | [5] 9.52 µM | [10] 9.52 µM

O=C(c1ccc(F)cc1)C1CCN(CCn2c(=S)[nH]c3ccccc3c2=O)CC1
inactive: [1] | [2] | [3] | [6] | [7] | [8] | [9]
active: [5] 7.56 µM | [10] 4.77 µM
